From PubChem BioAssay AID2314 (National Center for Advancing Translational Sciences (NCATS), 2010)
The campaign covered roughly 300,000 compounds. About 37,000 (12%) were called active. Rule as the data show it: active = max response mostly above about 13% (no sharp cut-off); inactive = mostly below about 14%. For the sample, actives were picked, then their nearest neighbours and some compounds at random.

Assay: Cycloheximide Counterscreen for Small Molecule Inhibitors of Shiga Toxin; also: read at 38.3 µM for the half of the compounds with a filed dose; 0% is about no effect
Settings: cell reporter, cycloheximide protein synthesis inhibition counterscreen; active compounds read high

| SMILES | max response |
| --- | --- |
| O=C(C1CCCN(S(=O)(=O)c2ccc([N+](=O)[O-])cc2)C1)N1CCCCC1 (centres undefined) | 1.11% (inactive) |
| Cc1ccc(S(=O)(=O)N/N=C(\c2ccccc2)C2CC2)cc1 | -0.529% (inactive) |
| CCOC(=O)c1ccc(NC(=O)Cc2cccs2)cc1 | 33% (active) |
| C/C(=N\NC(=O)c1cc2c(s1)CCC(C)C2)c1cccnc1 (centres undefined) | 19.2% (active) |
| COc1ccccc1CN(C)c1nnnn1-c1ccccc1 | -3.28% (inactive) |
| C(=N/Nc1cc(N2CCOCC2)nc(N2CCOCC2)n1)/c1ccccc1 | -4.51% (inactive) |
| O=C1OCCN1C(=O)[C@H]1[C@H](c2ccc(Cl)cc2)C(c2cccc(Cl)c2)=NN1c1ccc(Br)cc1 | 1.68% (inactive) |
| Cc1ccc2[nH]c(=O)c(CC(=O)O)c(-c3ccccc3)c2c1 | -1.3% (inactive) |
| COc1ccc(S(=O)(=O)N2CN(CCc3ccc(OC)c(OC)c3)c3nc4ccccc4nc32)cc1 | -0.593% (inactive) |
| CCC1=Nc2cc(C(=O)NCCN3CCCC3)ccc2Sc2ccc(C)cc21 | 14.2% (inactive) |
| CCOC(=O)Cc1csc(NC(=O)C(C)(C)C)n1 | 26.6% (active) |
| Cc1ccc(O)c(-c2cc(C(=O)NCc3ccccc3)[nH]n2)c1 | 11.1% (inactive) |
| O=C(NNC(=S)Nc1ccc(Br)cc1Cl)c1ccco1 | 43.8% (active) |
| Cc1coc2c1c(C)cc1oc(=O)c(CC(=O)NCC(=O)N[C@H](C(=O)O)C(C)C)c(C)c12 | -5.82% (inactive) |
| CCOC(=O)c1c(-c2ccccc2)oc2cc(Br)c(O)cc12 | -1.41% (inactive) |
| Cn1c(CC(=O)Nc2ccccc2)nnc1SCC(=O)c1ccccc1 | 3.65% (inactive) |
| CC(C)(C)c1ccc(Oc2ccc(N)cc2)cc1 | -11.7% (inactive) |
| COc1cc(/C=N/N2CCN(c3ccccc3)CC2)ccc1OC(C)=O | 15.1% (inactive) |
| CCOCC(=O)NCc1ccc2c(c1)cc(C)n2C | 0.782% (inactive) |
| COCC1CCN(C(=O)CCc2nnc(C3(c4ccc(Cl)cc4)CCC3)o2)C1 (centres undefined) | 44% (active) |
| CN1CCN(/N=C/c2ccc(C#N)cc2)CC1 | 24.2% (active) |
| O=C(CSc1nc(O)c(Cc2ccccc2)c(=O)[nH]1)Nc1nc2c(s1)CCCC2 | 28% (active) |
| Nc1nonc1-n1nnc(C(=O)N/N=C/c2c[nH]c3ccccc23)c1-c1ccccc1 | 6.03% (inactive) |
| OCC1(Cc2ccccc2C(F)(F)F)CCN(Cc2ccncc2)CC1 | 0.237% (inactive) |

| SMILES | max response |
| --- | --- |
| CC(=O)NC1C(Oc2ccc(C)cc2)OC2COC(c3ccco3)OC2C1O (centres undefined) | -5.51% (inactive) |
| COc1ccc(CCNC(=O)CS(=O)(=O)Cc2nc(-c3ccc(C)cc3)oc2C)cc1OC | -4.16% (inactive) |
| CC(=O)NNC1=Nc2ccccc2N(C)C(C)C1 (centres undefined) | -2.23% (inactive) |
| Cc1cc(Nc2ccccc2)n(C(=O)c2ccc(N)cc2)n1 | 24% (active) |
| Cc1ccccc1C(=O)Nc1ccccc1Sc1ccccc1 | -2.65% (inactive) |
| O=c1c2sccc2nc(SCc2cc(=O)n3ccccc3n2)n1-c1ccc(Br)cc1 | -4.5% (inactive) |
| COc1ccc(NC(=O)CN(C)C(=O)CNC(=O)C2CCCCC2)cc1 | 4.44% (inactive) |
| COc1ccc(CC(=O)Nc2cc(S(=O)(=O)N3CCCCC3)ccc2N2CCN(C)CC2)cc1 | -2.16% (inactive) |
| Brc1ccc(-c2nn[nH]n2)cc1 | 9.02% (inactive) |
| Cc1cc(NC(=O)CCC(=O)N(Cc2ccccc2)C(C(=O)NC2CCCC2)c2ccc(C)o2)no1 (centres undefined) | -2.01% (inactive) |
| Cn1c(NC(=O)c2ccccc2)nc2ccccc21 | 25.8% (active) |
| COc1ccc(Oc2c(Cl)cnn(-c3ccccc3)c2=O)cc1 | -1.92% (inactive) |
| Cc1cccc(NS(=O)(=O)c2cc(Cl)ccc2Cl)n1 | -0.991% (inactive) |
| COc1ccc(C(C(O)C(=O)c2c[nH]c3ccccc23)N2CCN(c3ccccc3)CC2)cc1 (centres undefined) | 11.6% (active) |
| CC(=O)c1cccc(NC(=O)[C@@H](NC(N)=O)C(C)C)c1 | -2.8% (inactive) |
| Cc1cccc(-[n+]2c(-c3cccc(Br)c3)[nH]c3nc4ccccc4nc32)c1 | 0.81% (inactive) |
| O=C(Nc1ccccc1C(=O)O)c1ccc(N2C(=O)C3CC=CCC3C2=O)cc1 (centres undefined) | -5.5% (inactive) |
| Cc1ccc(NC(=O)Nc2nnc(-c3ccncc3)s2)cc1 | -1.9% (inactive) |
| CCOC(=O)C1CN(S(=O)(=O)c2ccc(OC)cc2)c2cc(Cl)ccc2O1 (centres undefined) | -3.3% (inactive) |
| COc1ccc(C(=O)NNS(=O)(=O)c2ccc(C)cc2)cc1 | -1.39% (inactive) |
| CC(C)n1c(=O)c(C=Nc2ccc(Br)cc2)c(O)n(Cc2ccco2)c1=O | -2.65% (inactive) |
| COc1ccccc1C(=O)CSc1cccc[n+]1[O-] | 9.7% (inactive) |
| CC(=O)N1CCOc2ccc(S(=O)(=O)N3CCC(C(=O)Nc4ccccc4F)CC3)cc21 | -0.955% (inactive) |
| CC(C)CCn1cnc2c1c(=O)n(CC(=O)NC(N)=O)c(=O)n2Cc1ccccc1 | -9.03% (inactive) |

| SMILES | max response |
| --- | --- |
| O=C(CC1NCCc2ccccc21)Nc1cccc(Cl)c1 (centres undefined) | 30.4% (active) |
| C=CCn1c(CCNC(=O)c2cccs2)n[nH]c1=S | 2.82% (inactive) |
| Cc1ccc(Nc2nc(N3CCOCC3)nc(N3CCOCC3)n2)cc1Cl | -3.32% (inactive) |
| C[C@H]1CCC[C@@]2(C)CCCC[C@]12O | 12.1% (inactive) |
| COc1cccc(-n2c(=S)[nH]c3c(oc4ccccc43)c2=O)c1 | 18.5% (active) |
| CC(=O)c1c(O)cc2n(c1=O)-c1ccc(Cl)cc1C2(C)C | -1.91% (inactive) |
| N/C(=N\OC(=O)/C=C/c1ccccc1)c1ccc(Br)cc1 | 1.02% (inactive) |
| COc1cc(C(C(=O)NC2CCCC2)N(Cc2ccccc2)C(=O)c2snc(C(N)=O)c2N)ccc1O (centres undefined) | -3.72% (inactive) |
| O=C(Cc1ccc(Cl)cc1)NCc1nc(-c2ccccc2)no1 | 16.7% (inactive) |
| CC(C)(C)[C@H]1C=C(C(=O)NCc2ccccc2)O[C@@H](OCc2ccc(CO)cc2)C1 | -1.33% (inactive) |
| COc1ccc(CNc2ncnc3ccccc23)cc1 | -4.12% (inactive) |
| Clc1cccc(N=C2NN=C(c3ccc4c(c3)OCCO4)CS2)c1 | 74.7% (active) |
| O=c1c(Cl)c(NCc2ccc(F)cc2Cl)cnn1C12CC3CC(CC(C3)C1)C2 | -2.73% (inactive) |
| O=C(Cc1ccc(Cl)cc1)NC(=S)Nc1ccccc1O | 0.61% (inactive) |
| CCN(c1ccc(NC(=O)COC(=O)CCc2nc3ccccc3n2-c2ccccc2)cc1)C(C)C | 6.5% (inactive) |
| CC1CCN(CC(O)COc2ccc(C(=O)c3ccccc3)cc2)CC1 (centres undefined) | -1.82% (inactive) |
| C=CCn1c(Oc2ccc(C(=O)OC)cc2)nc2c1c(=O)n(C)c(=O)n2C | -5.23% (inactive) |
| Cc1cc(F)ccc1N1CCC(N2CCN(C)C(CCO)C2)CC1 (centres undefined) | -1.8% (inactive) |
| COC(=O)c1cn(C(=O)c2ccc(Cl)cc2)c2ccccc12 | 10.5% (inactive) |
| CS(=O)(=O)N(CC(=O)N1CCN(c2cccc(Cl)c2)CC1)c1ccccc1 | -1.4% (inactive) |
| Cc1ccccc1OCC(=O)Nc1nc(C)c(C(=O)N(C)C)s1 | 7.85% (inactive) |
| S=c1[nH]cc(-c2ccc(Cl)cc2)n1-c1ccccc1 | 9.09% (inactive) |
| C=CCN(CC=C)C(=O)COC(=O)c1n[nH]c2ccccc12 | -0.5% (inactive) |
| COc1ccc(C(=O)NCCNc2ccc([N+](=O)[O-])cn2)cc1 | 4.73% (inactive) |

| SMILES | max response |
| --- | --- |
| Cc1ccc(SCCC(=O)NC(C(C)C)C(C)C)cc1 | 1.28% (inactive) |
| COc1ccc(Nc2ncc(F)c(N3CCOCC3)n2)cc1 | 27.6% (active) |
| CC12CCC(C(=O)N(c3cccc(Cl)c3)C1=O)C2(C)C (centres undefined) | -2.01% (inactive) |
| CC(C)CC(=O)NC(=S)NNC(=O)c1cccc([N+](=O)[O-])c1 | 4.5% (inactive) |
| O=C1c2cccc3c([N+](=O)[O-])ccc(c23)C(=O)N1CC1CCCO1 (centres undefined) | 20% (inactive) |
| Cc1cccc(OC(=O)c2sc3ncn(C)c(=O)c3c2C)c1 | 32.8% (active) |
| COc1ccc(C2CC(c3cccs3)=NN2C(=O)CCC(=O)O)cc1OC (centres undefined) | -0.943% (inactive) |
| COc1cc(Cl)c(C)cc1NC(=O)[C@@H]1CCCN1C(=O)c1cccs1 | -0.643% (inactive) |
| Oc1ccc(N=Nc2nccs2)c(O)c1 | 38% (active) |
| CN1CCN(CCCCOc2ccccc2-c2ccccc2)CC1 | -2.52% (inactive) |
| O=C(Nc1ccon1)c1sc2ccccc2c1Cl | 64.4% (active) |
| Cc1onc(-c2ccccc2)c1C(=O)N1CCN(S(=O)(=O)c2ccccc2C(F)(F)F)CC1 | 10.2% (inactive) |
| O=C(CN1CCN(Cc2ccccc2)CC1)Nc1ccc(F)c(F)c1 | 2.05% (inactive) |
| FC(F)(F)c1cccc(NC(=S)Nc2cccc(Cl)c2)c1 | -2.33% (inactive) |
| COC(=O)c1c(C)oc(C)c1S(=O)(=O)Nc1ccc(C(C)C)cc1 | -1.83% (inactive) |
| C=C(C)CSc1nc(N)c2c3c(sc2n1)CCC3 | 18.4% (active) |
| COc1ccccc1CNC(=O)C1CCN(S(=O)(=O)c2ccc3c(c2)OCCO3)CC1 | -5.22% (inactive) |
| Cc1ccccc1CSc1nnc(-c2cccnc2)n1N | 16.2% (inactive) |
| COC(=O)c1c(NC(=O)c2ccc(S(=O)(=O)N3CCOCC3)cc2)sc2c1CCN(C(C)C)C2 | -1.08% (inactive) |
| C=C(C)CSc1nnc(-c2ccc(C)cc2)n1N | 37.8% (active) |
| COc1ccc(-c2nnc(SC(=O)N3c4ccccc4Sc4ccccc43)o2)cc1 | 9.5% (inactive) |
| NC(=NC(=O)c1ccccc1)N1CCOCC1 | -1.9% (inactive) |
